PubChem BioAssay (NCATS)
Records with an inconclusive call do not appear. The source made the active and inactive calls. Calls come from the whole dose curve; as a rule, active = well fitted cell-killing curve with a large enough effect; inconclusive = small, poorly fitted or top-dose-only effect, or effect the other way; inactive = flat fitted curve, though single readings scatter.

How the values were obtained:
Assay in all cases: Primary qHTS to identify gynecologic anti-cancer compounds using libraries of approved drugs and bioactive compounds (AID 1345084); note: nearly all actives have a fitted effect of over 55% in size
Settings in all cases: Gynecologic cancer cell panel viability, ATPlite luminescence, 48 h; series mostly up to 57.5 µM
OV90 = system: OV90
Summary of the method: (§1)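 Luminescence from the ATPlite ATP-monitoring reagent indicates viable cell number; lower signal means cytotoxicity. Cells received compound 16 h after seeding and were exposed for 48 h across five concentrations.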

PA-1 = system: PA-1
Summary of the method: as §1

SKOV3 = system: SKOV3
Summary of the method: as §1

Tov-21-G = system: Tov-21-G
Summary of the method: as §1

Tov112D = system: Tov112D
Summary of the method: as §1
% is set by controls: 0 for no effect and ±100 for the full control effect.

CO[C@H]1c2cc(C(C)C)c(O)c(O)c2[C@@]23CCCC(C)(C)C2[C@@H]1OC3=O (stereo not given in full)
inactive: Potency (OV90) | Potency (PA-1) | Potency (SKOV3) | Potency (Tov-21-G) | Potency (Tov112D)

CC(=O)OC[C@]12[C@H](OC(C)=O)[C@H](OC(=O)c3ccccc3)[C@@H]3[C@@H](OC(C)=O)[C@]1(OC3(C)C)[C@H](C)C[C@H](OC(=O)c1ccccc1)[C@@H]2OC(=O)c1ccccc1
inactive: Potency (OV90) | Potency (PA-1) | Potency (SKOV3) | Potency (Tov-21-G) | Potency (Tov112D)

O=C(OCc1ccccc1O[C@@H]1O[C@H](CO)[C@@H](O)[C@H](O)[C@H]1O)C1(O)C=CCCC1O (stereo not given in full)
inactive: Potency (OV90) | Potency (PA-1) | Potency (SKOV3) | Potency (Tov-21-G) | Potency (Tov112D)

C=C1CCC2C(C)(C)CCC[C@]2(C)[C@H]1CC/C(C)=C/C(=O)O (stereo not given in full)
inactive: Potency (OV90) | Potency (PA-1) | Potency (SKOV3) | Potency (Tov-21-G) | Potency (Tov112D)

CC1(C)C2CC[C@]3(C)C(C(=O)C=C4[C@H]5C[C@@](C)(C(=O)O)CC[C@]5(C)CC[C@]43C)[C@@]2(C)CC[C@@H]1O (stereo not given in full)
inactive: Potency (OV90) | Potency (PA-1) | Potency (SKOV3) | Potency (Tov-21-G) | Potency (Tov112D)

COc1cc(/C=C/C(=O)O)ccc1O[C@@H]1O[C@H](CO)[C@@H](O)[C@H](O)[C@H]1O[C@@H]1OC[C@](O)(CO)[C@H]1O
inactive: Potency (OV90) | Potency (PA-1) | Potency (SKOV3) | Potency (Tov-21-G) | Potency (Tov112D)

C=CC(C)(C)C12Nc3c(ccc4c3OC(C)(C)C=C4)C1(O)CC1C(=O)N3CCCC3C(=O)N12 (stereo not given)
inactive: Potency (OV90) | Potency (PA-1) | Potency (SKOV3) | Potency (Tov-21-G) | Potency (Tov112D)

COc1cc(/C=C/C(=O)OC[C@H]2O[C@@H](OC3OC=C(C(=O)O)C4C(O)CC(C)(O)C34)[C@H](O)[C@@H](O)[C@@H]2O)cc(OC)c1O (stereo not given in full)
inactive: Potency (OV90) | Potency (PA-1) | Potency (SKOV3) | Potency (Tov-21-G) | Potency (Tov112D)

CCCC1=CC2=C(CO1)C(=O)C(C)(O)C(OC(=O)c1c(C)cc(OC)cc1O)C2 (stereo not given)
inactive: Potency (OV90) | Potency (PA-1) | Potency (SKOV3) | Potency (Tov-21-G) | Potency (Tov112D)

O=C(Nc1ccn(Cc2c(F)cccc2C(F)(F)F)n1)c1c(F)cccc1F
inactive: activity change, negative = cytotoxicity (OV90) 0.656% [at 11.6 µM] | activity change, negative = cytotoxicity (PA-1) 10.8% [at 11.6 µM] | activity change, negative = cytotoxicity (SKOV3) 9.68% [at 11.6 µM] | activity change, negative = cytotoxicity (Tov-21-G) 10.6% [at 11.6 µM] | activity change, negative = cytotoxicity (Tov112D) 3.93% [at 11.6 µM]

CCNC(=O)C1CC(F)(c2ccc(CN3CCCC3)c(F)c2)C1 (stereo not given)
inactive: Potency (OV90) | Potency (PA-1) | Potency (SKOV3) | Potency (Tov-21-G) | Potency (Tov112D)

OC[C@H]1O[C@@H](O[C@H]2[C@H](O)[C@@H](CO)O[C@@H](OCc3ccccc3)[C@@H]2O[C@@H]2OC[C@](O)(CO)[C@H]2O)[C@H](O)[C@@H](O)[C@@H]1O
inactive: Potency (OV90) | Potency (PA-1) | Potency (SKOV3) | Potency (Tov-21-G) | Potency (Tov112D)

CCCc1[nH]nc2c1C(c1cc(Cl)cc(Cl)c1O)C(C#N)=C(N)O2 (stereo not given)
inactive: Potency (OV90) | Potency (PA-1) | Potency (SKOV3) | Potency (Tov-21-G) | Potency (Tov112D)

CC1(C)CC[C@]2(C(=O)O[C@@H]3O[C@H](CO)[C@@H](O)[C@H](O)[C@H]3O)CC[C@]3(C)C(=CCC4[C@@]5(C)CC[C@H](O[C@@H]6O[C@H](C(=O)O)[C@@H](O[C@@H]7O[C@H](CO)[C@@H](O)[C@H](O)[C@H]7O)[C@H](O)[C@H]6O[C@@H]6O[C@H](CO)[C@@H](O)[C@H](O)[C@H]6O)C(C)(C)C5CC[C@]43C)C2C1 (stereo not given in full)
inactive: activity change, negative = cytotoxicity (OV90) 4.99% [at 11.6 µM] | activity change, negative = cytotoxicity (PA-1) 18.4% [at 11.6 µM] | activity change, negative = cytotoxicity (SKOV3) 10.3% [at 11.6 µM] | activity change, negative = cytotoxicity (Tov-21-G) -2% [at 11.6 µM] | activity change, negative = cytotoxicity (Tov112D) 6.91% [at 11.6 µM]

CS(=O)(=O)c1ccccc1N1CCN(c2nc3c(c(=O)[nH]2)CSCC3)CC1
inactive: Potency (OV90) | Potency (PA-1) | Potency (SKOV3) | Potency (Tov-21-G) | Potency (Tov112D)

C=CC(C)(CC/C=C(\C)C(=O)OC[C@H]1O[C@@H](OC(C)(C=C)CC/C=C(\C)C(=O)O[C@H]2[C@H](O)[C@@H](O)[C@H](OC(C)(C=C)CC/C=C(\C)C(=O)O)O[C@@H]2CO)[C@H](O)[C@@H](O)[C@@H]1O)O[C@@H]1O[C@H](CO)[C@@H](O)[C@H](O)[C@H]1O (stereo not given in full)
inactive: activity change, negative = cytotoxicity (OV90) 2.45% [at 11.6 µM] | activity change, negative = cytotoxicity (PA-1) 1.36% [at 11.6 µM] | activity change, negative = cytotoxicity (SKOV3) 0.327% [at 11.6 µM] | activity change, negative = cytotoxicity (Tov-21-G) -2.47% [at 11.6 µM] | activity change, negative = cytotoxicity (Tov112D) 8.98% [at 11.6 µM]

COc1ccc(OC2OC(CO[C@@H]3O[C@@H](C)[C@H](O)[C@@H](O)[C@H]3O)C(O)C(O)C2O)cc1OC (stereo not given in full)
inactive: Potency (OV90) | Potency (PA-1) | Potency (SKOV3) | Potency (Tov-21-G) | Potency (Tov112D)
